Among the data in the supplement of paper PMC4894684 are parasite growth values, retold here.

Counter-ions that a name gives are not always drawn. ± gives the standard deviation of the averaged measurements.

The assay deals with Toxoplasma gondii RH (in HFF). Kind of assay: parasite growth relative to the screen mean (all compounds = 100%); higher = less inhibition of parasite growth. As to conditions: 5 µM; 72 h; oxygen 21 %. The gist of the method:
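Parasite growth was reported relative to the screen mean. In that scale, the mean of all compounds equals 100%, and values are averaged over two screens. Compounds from 10 mM DMSO stocks were pin-transferred to 5 µM final onto confluent human foreskin fibroblasts in 96-well plates, infected within 2 h with RH β-Gal–GFP Toxoplasma (MOI 1:5) and grown 72 h at 21% O2, with parasite number read by a CPRG β-Gal assay against in-plate standard curves. Uninfected host-cell viability was checked with CellTiter-Blue.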
Compound `Nc1nc(Cl)nc2c1ncn2[C@@H]1O[C@H](CO)[C@@H](O)[C@@H]1F` [Clofarabine] returned a parasite growth of 67.9 ± 2.8%.
The same measure for `C=CCN1CCc2cc(O)c(O)cc2C(c2ccccc2)C1` (configuration not stated): 135 ± 1.6%.
`Cc1cc(C(C)(C)C)c(O)c(C)c1CC1=NCCN1` [Oxymetazoline hydrochloride] gave a parasite growth of 196 ± 16%.
`CCCCOc1cc(CC2CNC(=O)N2)ccc1OC` (configuration not stated) yielded a parasite growth of 156 ± 27%.
Regarding `CC[C@@H]1Cn2c(c3nc(-c4ccccc4)nc-3n(C)c2=O)N1`, the parasite growth was 96.8 ± 13%.
The result for `CCOC(=O)C1=C(C)NC(C)=C(C(=O)OC)C1c1cccc([N+](=O)[O-])c1` (configuration not stated) [Nitrendipine] reads 118 ± 5.5%; that for `CCCCCCN(CCCCCC)C(=O)Cc1c(-c2ccc(Cl)cc2)[nH]c2ccc(Cl)cc12`, 175 ± 22%.
